Assay results reported in PubChem BioAssay (NCATS).
Records with an inconclusive call do not appear. A call without a number means that no potency is given here. The source made the active and inactive calls. Calls come from the whole dose curve; as a rule, active = well fitted inhibition curve with a large enough effect; inconclusive = small, poorly fitted or top-dose-only effect; inactive = flat fitted curve, though single readings scatter.

Assays:
Experiment in all cases: qHTS profiling for inhibitors of Plasmodium falciparum proliferation (AID 504749); note: nearly all actives have a fitted effect of over 60% in size
Settings in all cases: P. falciparum in erythrocytes, SYBR Green DNA, 72 h; series mostly up to 28.7 µM
CP191 = system: CP191
Method in brief: (§1)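 Each compound contacts P. falciparum-infected red blood cells for 72 h at 37 C; lysis buffer (Tris, EDTA, saponin, Triton X, SYBR Green I) is added and fluorescence measured next morning; values normalized to controls.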

CP192 = system: CP192
Method in brief: as §1

CP194 = system: CP194
Method in brief: as §1

CP201 = system: CP201
Method in brief: as §1

CP203 = system: CP203
Method in brief: as §1

CP211 = system: CP211
Method in brief: as §1

CP215 = system: CP215
Method in brief: as §1

CP217 = system: CP217
Method in brief: as §1

CP237 = system: CP237
Method in brief: as §1

CP238 = system: CP238
Method in brief: as §1

CP247 = system: CP247
Method in brief: as §1

CP250 = system: CP250
Method in brief: as §1

CP252 = system: CP252
Method in brief: as §1

CP256 = system: CP256
Method in brief: as §1

CP260 = system: CP260
Method in brief: as §1

CP262 = system: CP262
Method in brief: as §1

CP265 = system: CP265
Method in brief: as §1

CP266 = system: CP266
Method in brief: as §1

CP268 = system: CP268
Method in brief: as §1

CP269 = system: CP269
Method in brief: as §1
Potency is the fitted concentration of half-maximal effect.

Compound | Potency (CP191) | Potency (CP192) | Potency (CP194) | Potency (CP201) | Potency (CP203) | Potency (CP211) | Potency (CP215) | Potency (CP217) | Potency (CP237) | Potency (CP238) | Potency (CP247) | Potency (CP250) | Potency (CP252) | Potency (CP256) | Potency (CP260) | Potency (CP262) | Potency (CP265) | Potency (CP266) | Potency (CP268) | Potency (CP269)
NC(=O)n1c(O)c(C(=O)c2cccs2)c2cc(Cl)ccc21 | inactive | inactive | inactive | inactive | inactive | inactive | inactive | inactive | inactive | inactive | inactive | inactive | inactive | inactive | inactive | inactive | inactive | inactive | inactive | inactive
CC(=O)Nc1ccc(S(=O)(=O)Nc2ccc([N+](=O)[O-])cc2)cc1 | inactive | inactive | inactive | inactive | inactive | inactive | inactive | inactive | inactive | inactive | inactive | inactive | inactive | inactive | inactive | inactive | inactive | inactive | inactive | inactive
Cc1cc(C)cc(OCC2CNC(=O)O2)c1 (centres undefined) | inactive | inactive | inactive | inactive | inactive | inactive | inactive | inactive | inactive | inactive | inactive | inactive | inactive | inactive | inactive | inactive | inactive | inactive | inactive | inactive
CCOc1cc(OCC)c(C(=O)CCC(=O)O)cc1OCC | inactive | inactive | inactive | inactive | inactive | inactive | inactive | inactive | inactive | inactive | inactive | inactive | inactive | inactive | inactive | inactive | inactive | inactive | inactive | inactive
CCC1Nc2cc(Cl)c(S(N)(=O)=O)cc2S(=O)(=O)N1 (centres undefined) | inactive | inactive | inactive | inactive | inactive | inactive | inactive | inactive | inactive | inactive | inactive | inactive | inactive | inactive | inactive | inactive | inactive | inactive | inactive | inactive
OC1C(O)C(O)C(O)C(O)C1O (centres undefined) | inactive | inactive | inactive | inactive | inactive | inactive | inactive | inactive | inactive | inactive | inactive | inactive | inactive | inactive | inactive | inactive | inactive | inactive | inactive | inactive
O=C(O)C(Cc1cc(I)c(O)c(I)c1)c1ccccc1 (centres undefined) | inactive | inactive | inactive | inactive | inactive | inactive | inactive | inactive | inactive | inactive | inactive | inactive | inactive | inactive | inactive | inactive | inactive | inactive | inactive | inactive
Nc1nc(N)c(-c2ccccc2)s1 | inactive | inactive | inactive | inactive | inactive | inactive | inactive | inactive | inactive | inactive | inactive | inactive | inactive | inactive | inactive | inactive | inactive | inactive | inactive | inactive
CCN(CC)CCNc1ccc(CO)c2sc3ccccc3c(=O)c12 | 0.355 µM (active) | 1.69 µM (active) | 3.38 µM (active) | 7.57 µM (active) | 4.26 µM (active) | 4.26 µM (active) | 4.26 µM (active) | 2.82 µM (active) | 0.891 µM (active) | 1 µM (active) | 0.891 µM (active) | 1 µM (active) | 0.562 µM (active) | 1.78 µM (active) | 0.794 µM (active) | inactive | 1.58 µM (active) | 5.36 µM (active) | 3.38 µM (active) | 1.9 µM (active)
C/C=C/C=N/NC(=O)c1ccncc1 | inactive | inactive | inactive | inactive | inactive | inactive | inactive | inactive | inactive | inactive | inactive | inactive | inactive | inactive | inactive | inactive | inactive | inactive | inactive | inactive
CCOC(=O)[C@H](CCc1ccccc1)N[C@@H](C)C(=O)N1[C@H](C(=O)O)C[C@H]2CCCC[C@@H]21 | inactive | inactive | inactive | inactive | inactive | inactive | inactive | inactive | inactive | inactive | inactive | inactive | inactive | inactive | inactive | inactive | inactive | inactive | inactive | inactive
O=C(O)P(=O)(O)O | inactive | inactive | inactive | inactive | inactive | inactive | inactive | inactive | inactive | inactive | inactive | inactive | inactive | inactive | inactive | inactive | inactive | inactive | inactive | inactive
C[C@@H](O)[C@H]1C(=O)N2C(C(=O)O)=C(S[C@@H]3CN[C@H](CNS(N)(=O)=O)C3)[C@H](C)[C@H]12 | inactive | inactive | inactive | inactive | inactive | inactive | inactive | inactive | inactive | inactive | inactive | inactive | inactive | inactive | inactive | inactive | inactive | inactive | inactive | inactive
CCC(CC)(CC(=O)Nc1cccc(/C=C/c2nc(C3CCC3)cs2)c1)C(=O)O | inactive | inactive | inactive | inactive | inactive | inactive | inactive | inactive | inactive | inactive | inactive | inactive | inactive | inactive | inactive | inactive | inactive | inactive | inactive | inactive
CCCCCCCCCCCCCC(=O)OC(C)C | inactive | inactive | inactive | inactive | inactive | inactive | inactive | inactive | inactive | inactive | inactive | inactive | inactive | inactive | inactive | inactive | inactive | inactive | inactive | inactive
Cc1c[nH]c2ccccc12 | inactive | inactive | inactive | inactive | inactive | inactive | inactive | inactive | inactive | inactive | inactive | inactive | inactive | inactive | inactive | inactive | inactive | inactive | inactive | inactive
CC(C)Cc1ccc(CC(=O)O)cc1 | inactive | inactive | inactive | inactive | inactive | inactive | inactive | inactive | inactive | inactive | inactive | inactive | inactive | inactive | inactive | inactive | inactive | inactive | inactive | inactive
O=C(NCCc1c[nH]c2ccccc12)c1cccnc1 | inactive | inactive | inactive | inactive | inactive | inactive | inactive | inactive | inactive | inactive | inactive | inactive | inactive | inactive | inactive | inactive | inactive | inactive | inactive | inactive
CC(=O)Nc1ccc(CC(=O)O)cc1 | inactive | inactive | inactive | inactive | inactive | inactive | inactive | inactive | inactive | inactive | inactive | inactive | inactive | inactive | inactive | inactive | inactive | inactive | inactive | inactive
Cc1cc(-c2ccccc2)nnc1NCCN1CCOCC1 | inactive | inactive | inactive | inactive | inactive | inactive | inactive | inactive | inactive | inactive | inactive | inactive | inactive | inactive | inactive | inactive | inactive | – | inactive | inactive
Nc1nc(-c2ccccc2)c(Br)c(=O)[nH]1 | inactive | inactive | inactive | inactive | inactive | inactive | inactive | inactive | inactive | inactive | inactive | inactive | inactive | inactive | inactive | inactive | inactive | inactive | inactive | inactive
CC(=O)Nc1ccc(OCC(O)CNC(C)C)cc1 (centres undefined) | inactive | inactive | inactive | inactive | inactive | inactive | inactive | inactive | inactive | inactive | inactive | inactive | inactive | inactive | inactive | inactive | inactive | inactive | inactive | inactive
OCc1ccccn1 | inactive | inactive | inactive | inactive | inactive | inactive | inactive | inactive | inactive | inactive | inactive | inactive | inactive | inactive | inactive | inactive | inactive | inactive | inactive | inactive
CC(=O)OC[C@H]1O[C@@H](n2ncc(=O)[nH]c2=O)[C@H](OC(C)=O)[C@@H]1OC(C)=O | inactive | inactive | inactive | inactive | inactive | inactive | inactive | inactive | inactive | inactive | inactive | inactive | inactive | inactive | inactive | inactive | inactive | inactive | inactive | inactive
CC(=O)Nc1ncc([N+](=O)[O-])s1 | inactive | inactive | inactive | inactive | inactive | inactive | inactive | inactive | inactive | inactive | inactive | inactive | inactive | inactive | inactive | inactive | inactive | inactive | inactive | inactive
CC1=C(C(=O)O)N2C(=O)[C@@H](NC(=O)[C@H](N)c3ccccc3)[C@H]2SC1 | inactive | inactive | inactive | inactive | inactive | inactive | inactive | inactive | inactive | inactive | inactive | inactive | inactive | inactive | inactive | inactive | inactive | inactive | inactive | inactive
C#C[C@]1(O)CC[C@H]2[C@@H]3CCC4=Cc5oncc5C[C@]4(C)[C@H]3CC[C@@]21C | inactive | inactive | inactive | inactive | inactive | inactive | inactive | inactive | inactive | inactive | inactive | inactive | inactive | inactive | inactive | inactive | inactive | inactive | inactive | inactive
OC[C@H]1O[C@@H]2O[C@H]3[C@H](O)[C@@H](O)[C@@H](O[C@H]4[C@H](O)[C@@H](O)[C@@H](O[C@H]5[C@H](O)[C@@H](O)[C@@H](O[C@H]6[C@H](O)[C@@H](O)[C@@H](O[C@H]7[C@H](O)[C@@H](O)[C@@H](O[C@H]8[C@H](O)[C@@H](O)[C@@H](O[C@H]1[C@H](O)[C@H]2O)O[C@@H]8CO)O[C@@H]7CO)O[C@@H]6CO)O[C@@H]5CO)O[C@@H]4CO)O[C@@H]3CO | inactive | inactive | inactive | inactive | inactive | inactive | inactive | inactive | inactive | inactive | inactive | inactive | inactive | inactive | inactive | inactive | inactive | inactive | inactive | inactive
